# Data taken from PubChem BioAssay (Tox21).
# Records with an inconclusive call do not appear. Where a call stands in place of a potency, no number is given. A number with no mark means an inactive call. Activity calls are given as the source filed them. Unless noted, calls come from the whole dose curve; as a rule, active = well fitted curve in the direction sought with a large enough effect in the repeat runs; inconclusive = weak or mixed curves; inactive = no such curve, though single readings can be large; an effect the other way counts as inactive or inconclusive.
# Key:
# [1] = qHTS assay to identify small molecule agonists of the constitutive androstane receptor (CAR) signaling pathway - cell viability counter screen (AID 1224836); note: nearly all actives have a fitted effect of over 45% in size; for viability change, negative = cytotoxic: series mostly up to about 92 µM
# Procedure, shortened: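 Counter screen multiplexed with the CAR reporter readout: HepG2 cells co-transfected with hCAR and the CYP2B6-2.2kb construct receive a 15-concentration compound series and 0.75 uM PK11195 (final), then CellTiter-Fluor fluorescence is read after 23 h.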
# [2] = qHTS assay to identify small molecule antagonists of the constitutive androstane receptor (CAR) signaling pathway - cell viability counter screen (AID 1224837); note: nearly all actives have a fitted effect of over 45% in size; for activity change, negative = cytotoxicity: series mostly up to about 92 µM
# Procedure, shortened: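 HepG2-CYP2B6-hCAR cells, 2500/well, 4 hr pre-incubation; compound titration, 15 conc.; CITCO 50 nM final; 23 hr, 37 C/5% CO2; CellTiter-Fluor, fluorescence intensity.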
# [3] = qHTS assay to identify small molecule antagonists of the estrogen related receptor signaling pathway with the pleiotropic PPARgamma coactivator (PGC) from Tox21 10K library - cell viability counter screen (AID 1224840; active = well fitted cell-killing curve with a large enough effect in the repeat runs, not every such curve was filed as active; note: nearly all actives have a fitted effect of over 40% in size)
# Procedure, shortened: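 PGC/ERR cells, 2,000/well; 6 h pre-incubation 37 C/5% CO2; cpd in DMSO via pin tool; 17.5 h 37 C; CellTiter-Fluor, 30 min; fluorescence.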
# [4] = target: Thyrotropin receptor (Homo sapiens) (UniProt P16473); assay: qHTS assay to identify small molecule agonists of the thyroid stimulating hormone receptor (TSHR) signaling pathway (AID 1224843; calls by dose curve; note: nearly all actives have a fitted effect of over 45% in size)
# Chain of Thyrotropin receptor (Homo sapiens) (P16473 whole entry, looked up): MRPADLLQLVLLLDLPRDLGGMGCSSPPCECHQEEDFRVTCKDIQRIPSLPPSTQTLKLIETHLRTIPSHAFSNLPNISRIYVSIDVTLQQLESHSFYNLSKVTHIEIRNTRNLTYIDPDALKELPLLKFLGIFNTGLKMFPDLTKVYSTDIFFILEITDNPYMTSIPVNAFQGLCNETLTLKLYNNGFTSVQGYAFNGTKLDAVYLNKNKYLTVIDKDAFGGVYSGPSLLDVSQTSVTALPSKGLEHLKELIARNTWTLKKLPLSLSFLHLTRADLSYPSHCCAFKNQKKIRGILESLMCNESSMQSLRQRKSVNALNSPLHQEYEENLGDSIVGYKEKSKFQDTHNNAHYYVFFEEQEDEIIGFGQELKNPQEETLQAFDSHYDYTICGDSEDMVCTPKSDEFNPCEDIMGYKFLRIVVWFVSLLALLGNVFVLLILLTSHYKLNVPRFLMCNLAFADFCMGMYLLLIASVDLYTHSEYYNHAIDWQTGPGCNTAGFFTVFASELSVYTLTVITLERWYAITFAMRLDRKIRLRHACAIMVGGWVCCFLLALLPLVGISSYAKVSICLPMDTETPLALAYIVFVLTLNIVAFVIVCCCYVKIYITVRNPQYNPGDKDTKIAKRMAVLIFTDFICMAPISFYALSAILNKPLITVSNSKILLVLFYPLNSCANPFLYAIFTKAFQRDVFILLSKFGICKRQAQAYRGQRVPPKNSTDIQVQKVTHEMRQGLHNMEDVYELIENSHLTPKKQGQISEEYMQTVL
# Procedure, shortened: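 Steps: seed 800 TSHR-HEK293 cells per well; add test compound and hold 30 min at ambient temperature; dispense cAMP-d2 then anti-cAMP cryptate; incubate 1 h at ambient; measure fluorescence intensity.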
# [5] = qHTS assay to identify small molecule agonists of the hypoxia (HIF-1) signaling pathway - cell viability counter screen (AID 1224844; calls by dose curve; note: nearly all actives have a fitted effect of over 50% in size)
# Procedure, shortened: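 ME-180 HRE-bla cells, 2,000/well, 0.5% dialyzed FBS; 5 hr settle, 17 hr compound at 37C/5% CO2; CCF4-AM reporter read first, then CellTiter-Glo luminescence after 30 min RT.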
# [6] = qHTS assay to identify small molecule agonists of H2AX (AID 1224845; active = well fitted activation curve with a large enough effect in the signal ratio in the repeat runs, not every such curve was filed as active; the % refers to the signal ratio)
# Procedure, shortened: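 Wild-type CHO-K1 cells, plated overnight, exposed 3hr at 37C to 15 concentrations (0.76% DMSO final). Lysed, then HTRF anti-pH2AX (S139) cryptate and anti-H2AX-d2 antibodies, 24 hr room temperature; 665/620 nm emission read.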
# [7] = target: Nuclear receptor subfamily 1 group I member 3 (Homo sapiens) (UniProt Q14994); assay: qHTS assay to identify small molecule antagonists of the constitutive androstane receptor (CAR) signaling pathway (AID 1224838);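 note: HepG2 cells stably expressing hCAR with CYP2B6 luciferase reporter stimulated by CITCO; nearly all actives have a fitted effect of over 40% in size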
# Chain of Nuclear receptor subfamily 1 group I member 3 (Homo sapiens) (Q14994 whole entry, looked up): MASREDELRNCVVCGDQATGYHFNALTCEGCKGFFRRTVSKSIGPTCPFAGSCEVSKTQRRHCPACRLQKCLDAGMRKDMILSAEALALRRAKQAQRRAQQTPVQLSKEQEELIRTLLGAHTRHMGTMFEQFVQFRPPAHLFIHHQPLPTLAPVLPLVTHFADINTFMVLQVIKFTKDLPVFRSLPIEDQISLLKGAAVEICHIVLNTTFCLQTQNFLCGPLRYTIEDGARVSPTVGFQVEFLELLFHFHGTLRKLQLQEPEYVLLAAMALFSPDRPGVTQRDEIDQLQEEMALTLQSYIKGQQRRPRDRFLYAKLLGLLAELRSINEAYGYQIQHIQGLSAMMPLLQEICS
# Procedure, shortened: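 HepG2-CYP2B6-hCAR cells; 4 h pre-incubation; cpd (15 conc) + CITCO 50 nM final; 24 h, 37 C/5% CO2; ONE-Glo, luminescence.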
# [8] = target: Nuclear receptor subfamily 1 group I member 3 (Homo sapiens) (UniProt Q14994); assay: qHTS assay to identify small molecule agonists of the constitutive androstane receptor (CAR) signaling pathway (AID 1224839); note: nearly all actives have a fitted effect of over 15% in size; for activation: series mostly up to about 92 µM
# Procedure, shortened: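 A 15-concentration quantitative screen uses HepG2 cells co-transfected stably with human CAR and CYP2B6-2.2kb reporter. Treatment lasts 24 h with 0.75 uM PK11195 final present; ONE-Glo luminescence is the signal.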
# [9] = qHTS assay to identify small molecule antagonists of the estrogen related receptor signaling pathway with the pleiotropic PPARgamma coactivator (PGC) from Tox21 10K library (AID 1224841; call rule not given here; note: actives are mostly falling curves and most rising ones were filed inactive; nearly all actives have a fitted effect of over 50% in size; for activity, negative = inhibition: series mostly up to about 92 µM)
# Procedure, shortened: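 PGC/ERR cell line, 2,000 cells/well; 6 h pre-incubation 37 C/5% CO2; compounds (DMSO) pinned in; 18 h, 37 C; One-Glo, 30 min RT; luminescence.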
# [10] = qHTS assay to identify small molecule agonists of the estrogen related receptor signaling pathway with the pleiotropic PPARgamma coactivator (PGC) from Tox21 10K library (AID 1224842); note: nearly all actives have a fitted effect of over 15% in size
# Procedure, shortened: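 PGC/ERR reporter cell line, 2,000 cells per well, incubated 6 h at 37 C before 23 nL compound in DMSO was added. After 18 h at 37 C, One-Glo luminescence read following 30 min at room temperature.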
# Potency is the fitted concentration of half-maximal effect.
compound,measurement,setting,value
Cc1cn[nH]c1,Potency,[1],inactive
same,Potency,[2],inactive
same,Potency,[3],inactive
same,Potency,[4],inactive
same,Potency,[5],inactive
same,Potency,[6],inactive
N#CSCSc1nc2ccccc2s1,Potency,[1],61.1 µM (active)
same,Potency,[7],30.6 µM (active)
same,Potency,[8],inactive
same,Potency,[3],61.1 µM (active)
Cc1nc(Nc2ncc(C(=O)Nc3c(C)cccc3Cl)s2)cc(N2CCN(CCO)CC2)n1,Potency,[1],7.5 µM (active)
same,Potency,[7],9.44 µM (active)
same,Potency,[8],inactive
same,Potency,[9],inactive
same,Potency,[10],0.0944 µM (active)
same,Potency,[4],inactive
same,Potency,[5],inactive
same,Potency,[6],55.2 µM (active)
Oc1ccc(-c2ccccc2)c(Cl)c1,Potency,[1],inactive
same,Potency,[7],inactive
same,Potency,[3],inactive
same,Potency,[4],inactive
same,Potency,[6],inactive
C=CC(=C)CCC=C(C)C,Potency,[1],inactive
same,Potency,[8],inactive
same,Potency,[3],inactive
same,Potency,[5],inactive
CCCCNc1c(C(=O)OCC)c(C)nc2c1cnn2CC,Potency,[1],inactive
same,Potency,[7],inactive
same,Potency,[3],inactive
same,Potency,[4],inactive
same,Potency,[5],inactive
same,Potency,[6],inactive
O=C(Oc1ccccc1)c1cccc(C(=O)Oc2ccccc2)c1,Potency,[1],inactive
same,Potency,[7],inactive
same,Potency,[8],1.44 µM (active)
same,Potency,[3],inactive
same,Potency,[5],inactive
CC(=O)OC1CCCCC1,Potency,[1],inactive
same,Potency,[3],inactive
same,Potency,[10],inactive
same,Potency,[4],inactive
same,Potency,[5],inactive
same,Potency,[6],inactive
CCCCOC(=O)C(C)CC (stereo not given),Potency,[2],inactive
same,Potency,[7],inactive
same,Potency,[8],inactive
same,Potency,[3],inactive
same,Potency,[9],inactive
same,Potency,[10],inactive
same,Potency,[4],inactive
same,Potency,[5],inactive
same,Potency,[6],inactive
O=S(=O)(O)c1cc(S(=O)(=O)O)c2ccc3c(S(=O)(=O)O)cc(S(=O)(=O)O)c4ccc1c2c43,"viability change, negative = cytotoxic",[1],3.39% [at 19 µM]
same,"viability change, negative = cytotoxic",[3],1.08% [at 19 µM]
same,"activity, negative = inhibition",[9],13.5% [at 19 µM]
same,activation,[4],-6.64% [at 19 µM]
same,"activity change, negative = cytotoxicity",[5],1.23% [at 15.8 µM]
CC(COC(=O)c1ccccc1)OC(=O)c1ccccc1 (stereo not given),Potency,[2],inactive
same,Potency,[7],inactive
same,Potency,[8],inactive
same,Potency,[3],inactive
same,Potency,[9],inactive
same,Potency,[4],inactive
same,Potency,[5],inactive
same,Potency,[6],inactive
Cc1c(C(=O)O)cccc1[N+](=O)[O-],Potency,[2],inactive
same,Potency,[7],inactive
same,Potency,[8],inactive
same,Potency,[3],inactive
same,Potency,[4],inactive
same,Potency,[5],inactive
same,Potency,[6],inactive
Oc1cc2ccccc2cc1O,Potency,[2],inactive
same,Potency,[7],inactive
same,Potency,[8],inactive
same,Potency,[3],inactive
same,Potency,[4],inactive
same,Potency,[5],inactive
Cc1cnccn1,Potency,[2],inactive
same,Potency,[7],inactive
same,Potency,[8],inactive
same,Potency,[3],inactive
same,Potency,[10],inactive
same,Potency,[5],inactive
same,Potency,[6],inactive
O=CC1CC1,Potency,[2],inactive
same,Potency,[7],inactive
same,Potency,[8],inactive
same,Potency,[3],inactive
same,Potency,[4],inactive
same,Potency,[5],inactive
CNC(=S)NN,Potency,[1],43.3 µM (active)
same,Potency,[3],13.7 µM (active)
same,Potency,[9],9.69 µM (active)
same,Potency,[10],inactive
same,Potency,[4],inactive
O=C1NCN(c2ccccc2)C12CCN(CCCC(c1ccc(F)cc1)c1ccc(F)cc1)CC2,Potency,[1],16.8 µM (active)
same,Potency,[7],13.3 µM (active)
same,Potency,[8],inactive
same,Potency,[10],inactive
same,Potency,[4],inactive
same,Potency,[5],10.7 µM (active)
CCOC(=O)N1CCC(=C2c3ccc(Cl)cc3CCc3cccnc32)CC1,Potency,[1],inactive
same,Potency,[3],30.6 µM (active)
CC(C)(C)c1n[nH]c(=O)n(N)c1=O,Potency,[1],inactive
same,Potency,[3],inactive
same,Potency,[9],inactive
same,Potency,[4],inactive
same,Potency,[5],inactive
C=C(C)C(=O)OCCC[Si](Cl)(Cl)Cl,Potency,[1],inactive
same,Potency,[7],inactive
same,Potency,[8],inactive
same,Potency,[3],inactive
same,Potency,[4],inactive
same,Potency,[5],inactive
same,Potency,[6],inactive
NC(=O)c1nc(-c2cccc(-c3cc(F)ccc3OCC(F)(F)C(F)(F)F)c2)n[nH]1,Potency,[1],61.1 µM (active)
same,Potency,[9],24.3 µM (active)
same,Potency,[10],inactive
same,Potency,[4],inactive
same,Potency,[6],inactive
CC1=CP(=O)(c2ccccc2)CC1 (stereo not given),Potency,[1],inactive
same,Potency,[3],inactive
same,Potency,[9],inactive
same,Potency,[10],inactive
same,Potency,[4],inactive
same,Potency,[6],inactive
O=C1c2c(O)ccc([N+](=O)[O-])c2C(=O)c2c([N+](=O)[O-])ccc(O)c21,Potency,[2],24.1 µM (active)
same,Potency,[7],24.1 µM (active)
same,Potency,[8],inactive
same,Potency,[3],30.4 µM (active)
same,Potency,[9],9.6 µM (active)
CCOC(=O)C1=C(C)NC(C)=C(C(=O)OCC)C1c1ccccc1/C=C/C(=O)OC(C)(C)C,Potency,[1],inactive
same,Potency,[7],inactive
same,Potency,[10],inactive
same,Potency,[4],inactive
C[C@@H]1CC[C@H]2C(C)(C)[C@H]3C[C@@]12CC[C@@]3(C)O,Potency,[1],inactive
same,Potency,[3],inactive
same,Potency,[9],54.4 µM (active)
same,Potency,[4],54.4 µM (active)
same,Potency,[5],inactive
same,Potency,[6],inactive
CCCCCCCCCCc1ccccc1,Potency,[1],inactive
same,Potency,[3],inactive
same,Potency,[9],inactive
same,Potency,[10],inactive
same,Potency,[5],inactive
CCCCCCC(C)OC(=O)COc1nc(F)c(Cl)c(N)c1Cl (stereo not given),Potency,[1],inactive
same,Potency,[3],inactive
same,Potency,[9],inactive
same,Potency,[10],inactive
same,Potency,[5],inactive
Cc1ccc(CCn2c3c(c4cc(Cl)ccc42)CN(C)CC3)cn1,Potency,[1],inactive
same,Potency,[7],inactive
same,Potency,[8],inactive
same,Potency,[9],inactive
same,Potency,[10],9.44 µM (active)
same,Potency,[6],inactive
CCOC(=O)[C@@](C)(N)Cc1ccc(O)c(O)c1,Potency,[2],inactive
same,Potency,[7],inactive
same,Potency,[8],inactive
same,Potency,[3],inactive
same,Potency,[9],inactive
same,Potency,[10],inactive
same,Potency,[4],inactive
Clc1cccnc1,Potency,[1],inactive
same,Potency,[3],inactive
same,Potency,[4],inactive
same,Potency,[5],inactive
CCc1ccc(O)c(C(C)(C)C)c1,Potency,[1],inactive
same,Potency,[3],inactive
same,Potency,[4],inactive
same,Potency,[5],inactive
same,Potency,[6],inactive
